From PubChem BioAssay
ssDAF12 agonist = activates DAF-12 receptor from parasite S. stercoralis | HEK293 ssDAF-12/GRIP1 lit1-tk-luc reporter, luminescence; % of 3 µM dafachronic acid response | activation, % at 6.8 µM | actives 1% (n = 370,000) | AID 652126;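 active means activation above the mean over all tested compounds plus 3 SD, cut at about 0.9% in these data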
DAX1 inh-1 = inhibitors of human orphan nuclear receptor DAX1 (NR0B1); P51843; actives 0.99% (n = 340,000); inhibition, % at 6.75 µM; HEK293 Gal4-DAX1 luciferase reporter, luminescence;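 active means inhibition above the mean over all tested compounds plus 3 SD, cut at about 4.2% in these data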;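 further: inhibition shows as a rise in luminescence from relieved DAX1 repression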
Target sequence (P51843 207-470 limits assumed): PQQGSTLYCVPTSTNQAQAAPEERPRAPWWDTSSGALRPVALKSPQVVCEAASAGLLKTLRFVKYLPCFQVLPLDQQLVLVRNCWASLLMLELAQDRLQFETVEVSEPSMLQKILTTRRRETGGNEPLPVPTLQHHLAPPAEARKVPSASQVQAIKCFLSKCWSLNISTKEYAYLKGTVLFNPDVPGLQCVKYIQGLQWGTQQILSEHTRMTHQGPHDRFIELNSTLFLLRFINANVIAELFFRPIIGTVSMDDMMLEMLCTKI
DAX1 inh-2 = DAX1 (NR0B1) inhibition, primary screen; HEK293T StAR-luciferase reporter, SF-1/DAX-1 repression relief; inhibition, % at 6.8 µM; actives 1.1% (n = 370,000); AID 652010;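 active means inhibition above the mean over all tested compounds plus 3 SD, cut at about 3.6% in these data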;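 further: higher inhibition means more luminescence from relief of DAX-1 repression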
hgDAF-12 ag = hgDAF-12 agonism, primary luciferase screen. HEK293 GAL4-hgDAF12 UAS-luciferase reporter, agonist luminescence; normalized to butyrate control. activation, % at 6.8 µM. actives 1.8% (n = 370,000). AID 687014;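 active means activation above a cutoff set at the mean of all screened compounds plus 3 SD, cut at about 10% in these data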
hcDAF12 agonist = activators of H. contortus DAF-12 nuclear receptor; HEK293 hcDAF-12 lit1-tk-luc reporter, luminescence; 0% DMSO, 100% Δ7-dafachronic acid; activation, % at 6.8 µM; actives 1.4% (n = 370,000);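 active means activation above the mean of all tested compounds plus 3 SD, cut at about 5.5% in these data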
Numbers stand for hits. Rows were chosen to be rich in hits. Some 4.1% of all compounds tested hit in one or more screens of this group.

Screening CCOC(=O)CC(=O)CSc1nc2c(cc1C#N)CCCCC2 returned ssDAF12 agonist inactive, DAX1 inh-1 inactive, DAX1 inh-2 inactive, hgDAF-12 ag 11.2 and hcDAF12 agonist inactive.
COc1ccc(-c2nc3n(c2C)CCC3)cc1 was read as ssDAF12 agonist inactive, DAX1 inh-1 inactive, DAX1 inh-2 inactive, hgDAF-12 ag inactive and hcDAF12 agonist inactive.
Screening Cc1ccc(OCC(=O)NC2=NCCS2)cc1 returned ssDAF12 agonist inactive, DAX1 inh-1 4.7, DAX1 inh-2 inactive, hgDAF-12 ag inactive and hcDAF12 agonist inactive.
COc1ccc(/C(C)=N/NC(=O)Cc2cc(=O)[nH][nH]2)cc1OC was read as ssDAF12 agonist inactive, DAX1 inh-2 inactive, hgDAF-12 ag inactive and hcDAF12 agonist inactive.
Screening CCOC(=O)c1cc(C#N)c(SCc2ccc(C#N)cc2)nc1C returned ssDAF12 agonist 1.1, DAX1 inh-1 inactive, DAX1 inh-2 inactive, hgDAF-12 ag inactive and hcDAF12 agonist inactive.
Screening Cc1cc(C(F)(F)Cl)n2ncc(-c3ccccn3)c2n1 returned ssDAF12 agonist 1.2, DAX1 inh-1 inactive, DAX1 inh-2 inactive, hgDAF-12 ag inactive and hcDAF12 agonist inactive.
CON(C)C(=O)[C@H]1C[C@@H]2[C@H](C[C@@H](c3ccccc3)[C@H]1C)N(c1ccc(F)cc1)C(=O)N2CCCOc1ccccc1 was read as ssDAF12 agonist inactive, DAX1 inh-2 inactive, hgDAF-12 ag inactive and hcDAF12 agonist inactive.
Cc1ccccc1C(=O)NNC(=O)c1cccn1C was read as ssDAF12 agonist inactive, DAX1 inh-1 inactive, DAX1 inh-2 4.0, hgDAF-12 ag inactive and hcDAF12 agonist inactive.
For COc1ccccc1NC(=O)OC(C)c1ccc(Cl)cc1 (stereo not drawn) the results were ssDAF12 agonist inactive, DAX1 inh-1 4.5, DAX1 inh-2 inactive, hgDAF-12 ag inactive and hcDAF12 agonist inactive.
Oc1ccc(Cl)cc1-c1cc(-c2ccccc2Cl)[nH]n1 was read as ssDAF12 agonist inactive, DAX1 inh-1 5.6, DAX1 inh-2 inactive, hgDAF-12 ag inactive and hcDAF12 agonist 6.1.
`C#CCSc1nnc(-c2ccc(C)cc2)o1` gave ssDAF12 agonist inactive, DAX1 inh-1 inactive, DAX1 inh-2 inactive, hgDAF-12 ag 11 and hcDAF12 agonist inactive.
`COC(=O)[C@]12C[C@H](CC(=O)N3CCN(C(=O)c4ccco4)CC3)C(=O)N(CCC3=CCCCC3)C1=C[C@H](C1CCCC1)O[C@@H]2C` gave ssDAF12 agonist inactive, DAX1 inh-2 inactive, hgDAF-12 ag inactive and hcDAF12 agonist inactive.
For O=C(NCCOc1ccccc1)c1ccccc1Cl the results were ssDAF12 agonist inactive, DAX1 inh-1 inactive, DAX1 inh-2 inactive, hgDAF-12 ag 12 and hcDAF12 agonist inactive.
`O=C(Nc1nc2ccccc2[nH]1)c1ccccc1O` gave ssDAF12 agonist 1.2, DAX1 inh-1 inactive, DAX1 inh-2 inactive, hgDAF-12 ag 11.4 and hcDAF12 agonist inactive.
COC(=O)C1CN(Cc2ccccc2)CCS(=O)(=O)N1Cc1ccc(Cl)cc1 (stereo not drawn) was read as ssDAF12 agonist inactive, DAX1 inh-2 inactive, hgDAF-12 ag inactive and hcDAF12 agonist inactive.
`COc1cccc(CNC(=O)CCNS(=O)(=O)c2cccc3nsnc23)c1` gave ssDAF12 agonist inactive, DAX1 inh-1 8.6, DAX1 inh-2 inactive, hgDAF-12 ag inactive and hcDAF12 agonist inactive.
`O=C(Cc1ccccc1)c1ccc(O)cc1O` gave ssDAF12 agonist inactive, DAX1 inh-1 inactive, DAX1 inh-2 inactive, hgDAF-12 ag inactive and hcDAF12 agonist inactive.
COCC(=O)Nc1ccc(S(=O)(=O)Nc2nccs2)cc1 was read as ssDAF12 agonist inactive, DAX1 inh-1 4.4, DAX1 inh-2 inactive, hgDAF-12 ag inactive and hcDAF12 agonist inactive.
Screening NC(=O)NCCC1=CCCCC1 returned ssDAF12 agonist inactive, DAX1 inh-1 inactive, DAX1 inh-2 inactive, hgDAF-12 ag inactive and hcDAF12 agonist inactive.
Screening CCOC(=O)C1CCN(C(=O)c2cc3cc(Cl)ccc3[nH]2)CC1 returned ssDAF12 agonist inactive, DAX1 inh-1 inactive, DAX1 inh-2 inactive, hgDAF-12 ag inactive and hcDAF12 agonist 6.5.
CCOC(=O)c1oc2cc(O)c(CC)cc2c(=O)c1-c1cscn1 was read as ssDAF12 agonist inactive, DAX1 inh-1 inactive, DAX1 inh-2 inactive, hgDAF-12 ag inactive and hcDAF12 agonist inactive.
Cc1cnc(-c2nc3ccccc3n2C(C(=O)NC(C)(C)C)c2ccccc2)cn1 (stereo not drawn) was read as ssDAF12 agonist inactive, DAX1 inh-2 inactive, hgDAF-12 ag inactive and hcDAF12 agonist inactive.
`COc1ccc(S(=O)(=O)N2CCCCC2)cc1NC(=O)CN1C(=O)NC(C)(C2CC2)C1=O` (stereo not drawn) gave ssDAF12 agonist inactive, DAX1 inh-1 inactive, DAX1 inh-2 inactive, hgDAF-12 ag inactive and hcDAF12 agonist inactive.
`CN(CCCOC(=O)c1cc2ccccc2o1)C1CN(Cc2cn(Cc3ccc([N+](=O)[O-])cc3)nn2)S(=O)(=O)C1` (stereo not drawn) gave ssDAF12 agonist inactive, DAX1 inh-2 inactive, hgDAF-12 ag inactive and hcDAF12 agonist inactive.
For COc1ccc(CNC(=O)CN(C)S(=O)(=O)c2ccc(Br)s2)cc1 the results were ssDAF12 agonist inactive, DAX1 inh-1 inactive, DAX1 inh-2 inactive, hgDAF-12 ag inactive and hcDAF12 agonist inactive.
`CCC(=O)N1CCN(c2nc3ccc(Br)cc3s2)CC1` gave ssDAF12 agonist inactive, DAX1 inh-1 inactive, DAX1 inh-2 inactive, hgDAF-12 ag inactive and hcDAF12 agonist inactive.
For CCCCN(C)C(=O)CSc1nnc(-c2cccnc2)n1C1CCCCC1 the results were ssDAF12 agonist inactive, DAX1 inh-2 inactive, hgDAF-12 ag inactive and hcDAF12 agonist inactive.
Screening Cc1ccc(CSc2nc3ncccc3[nH]2)cc1 returned ssDAF12 agonist inactive, DAX1 inh-1 inactive, DAX1 inh-2 inactive, hgDAF-12 ag 12.9 and hcDAF12 agonist inactive.
For COc1ccc(CCNC(=O)CC(Cc2ccccc2)C(=O)O)cc1OC (stereo not drawn) the results were ssDAF12 agonist inactive, DAX1 inh-1 inactive, DAX1 inh-2 inactive, hgDAF-12 ag inactive and hcDAF12 agonist inactive.
`O=C(Nc1ccc2[nH]ncc2c1)c1ccccc1` gave ssDAF12 agonist inactive, DAX1 inh-1 inactive, DAX1 inh-2 inactive, hgDAF-12 ag inactive and hcDAF12 agonist inactive.
`COc1ccc(OCC(=O)Nc2c(Cl)ccc3nsnc23)cc1` gave ssDAF12 agonist inactive, DAX1 inh-1 inactive, DAX1 inh-2 inactive, hgDAF-12 ag inactive and hcDAF12 agonist 6.2.
`N#C/C(=C/c1ccc(N2CCCCC2)o1)C(=O)Nc1ccc(Cl)cc1` gave ssDAF12 agonist inactive, DAX1 inh-1 inactive, DAX1 inh-2 inactive, hgDAF-12 ag 11.2 and hcDAF12 agonist inactive.
